TbPYK inhibitor: T. brucei pyruvate kinase inhibition | Q57TT1 | TbPYK enzyme, Kinase-Glo Plus ATP luminescence, 45 min | Potency, µM (series often up to 76.8 µM), inactives show top-dose activity, negative = inhibition, hits mostly inhibitors | 410,000 tested, 0.12% active | AID 624173; further: nearly all actives have a fitted effect of over 50% in size
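Assay buffer: 50 mM TEA pH 7.2, 100 mM KCl, 10 mM MgCl2, 0.05% BSA, 0.01% Tween-20. Pyruvate kinase from T. brucei plus substrate met compound, then ADP (130 uM final). Luminescence was read post 45 min RT.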
RE007 growth inh: less growth of the S. pombe RE007 Vpr strain; Potency, µM (series often up to 92.2 µM), without a hit: top-dose activity change, negative = less growth, usual class: inhibitors; S. pombe RE007 Vpr strain, BacTiter-Glo ATP luminescence, 24 h; 360,000 tested, 0.21% active; active means well fitted falling curve with a large enough effect; inconclusive means small, poorly fitted or top-dose-only effect; inactive means no such curve, though single readings can be large or run the other way; further: nearly all actives have a fitted effect of over 50% in size
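Fission yeast strain RE007, carrying one chromosomally integrated HIV-1 vpr copy, was seeded at OD 0.01 in PMG+AL medium with 23 nL pinned compound. After 24 h at 30 °C and 99% humidity, viability was read by BacTiter-Glo luminescence.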
Sm TGR inh: S. mansoni TGR enzyme inhibition; 360,000 tested, 3% active; AID 485364; Potency, µM (top dose mostly 114 µM), without a hit: top-dose activity change, negative = inhibition, actives largely listed as inhibitors; purified TGR, DTNB reduction, TNB absorbance 405 nm; further: nearly all actives have a fitted effect of over 60% in size
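First, TGR (20 nM dispensed) and NADPH were mixed with compound. Second, a 15 min room-temperature incubation followed. Third, further NADPH and then DTNB were added to start the reaction. Finally, TNB absorbance was monitored kinetically.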
FBPA Giardia inh: inhibitors of Giardia lamblia fructose-1,6-bisphosphate aldolase | A8B2U2 | purified Giardia FBPA | Potency, µM (series often up to 59.6 µM), for inactives: top-dose activity, negative = inhibition, actives largely listed as inhibitors | 290,000 tested, 0.71% active | AID 2451; further: nearly all actives have a fitted effect of over 55% in size
Target sequence (A8B2U2 whole entry, looked up): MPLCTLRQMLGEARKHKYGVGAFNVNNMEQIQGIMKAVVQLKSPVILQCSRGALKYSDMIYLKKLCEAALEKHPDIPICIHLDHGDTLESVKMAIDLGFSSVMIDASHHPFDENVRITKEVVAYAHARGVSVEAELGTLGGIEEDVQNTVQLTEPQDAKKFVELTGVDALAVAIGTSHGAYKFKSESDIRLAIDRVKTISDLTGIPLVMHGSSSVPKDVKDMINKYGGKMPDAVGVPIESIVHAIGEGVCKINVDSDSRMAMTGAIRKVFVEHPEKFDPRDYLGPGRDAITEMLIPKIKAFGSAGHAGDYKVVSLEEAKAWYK
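40 nM FBPA preincubated 10 min at RT with compound (up to 57.5 uM final), then substrate plus GAPDH/TPI/NAD/arsenate coupling and diaphorase/resazurin added. Fluorescence read after 20 min at RT, 525/598 nm.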
LmPK inh: inhibitors of Leishmania mexicana pyruvate kinase; Potency, µM (doses to about 57.5 µM), without a hit: at the highest dose activity change, negative = inhibition, hits mostly inhibitors; Q27686; purified LmPK, Kinase-Glo ATP luminescence, 1 h; 290,000 tested, 0.37% active; AID 1721
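ATP generated from ADP (0.1 mM) and PEP (0.5 mM) by 0.1 nM LmPK over 1 h at room temperature (pH 7.2 imidazole buffer) was detected by coupled luciferase luminescence. Values were normalized to uninhibited and no-enzyme wells.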
* marks the source's active call; other numbers are inactive results; ? = inconclusive; nt = no result shown; [ ] = dose if it differs, or a comment. In the library only some 3.3% were active in any assay of this set; here they are far more common. Unless noted, the call rests on the fitted dose curve; in most records, active means well fitted curve in the direction sought with a large enough effect; inconclusive means small, poorly fitted or top-dose-only effect, or another doubt; inactive means no such curve, though single readings can be large; an effect the other way counts as inactive or inconclusive. On the % scale 0 is the no-effect control and ±100 the full control effect; potency means the concentration at half of the fitted maximal effect.

SMILES	TbPYK inhibitor	RE007 growth inh	Sm TGR inh	FBPA Giardia inh	LmPK inh
COC(=O)c1ccccc1NC(=O)COC(=O)/C=C/c1ccco1	-1%	10%	25µM*	-1%	-4%
O=C(N/N=C/c1ccncc1)c1ccccc1	-9%	-4%	19%	1%	-7%
COc1ccc(Cn2c(C(=O)O)c(CNCCc3cc(OC)ccc3OC)c3ccc(C)cc32)cc1	3%	nt	6%	nt	nt
CCOC(=O)/C(C#N)=C/C1=C(N2CCOCC2)C(C)(C)OCC1	-4%	-14%	28µM*	-4%	-3%
CCOC(=O)c1cc(-c2ccc(N3CCOCC3)cc2)nn1-c1ccccc1	-4%	5%	9%	2%	-1%
N[C@@H](Cc1ccc(F)cc1)C(=O)O	-1%	-10%	nt	-1%	nt
COc1cc(OC)cc(C(=O)NCC(=O)N2CCN(S(=O)(=O)c3ccccc3F)CC2)c1	-9%	8%	nt	nt	nt
O=C1CC(N2CCC(c3nc4ccccc4o3)CC2)C(=O)N1Cc1cccs1 (stereo unspecified)	-4%	?	50µM*	-3%	1%
Clc1ccc(-c2nnc3sc(-c4ccc(Br)o4)nn23)cc1	3%	2%	-7%	3%	2%
COc1cc2c(cc1OC)CN(Cc1ccccc1)CC2	-8%	8%	10%	?	-3%
CCOC(=O)/C=C1\CN(Cc2cc(OC)c(OC)c(OC)c2)S(=O)(=O)c2ccc(C(F)(F)F)cc21	2%	-3%	28µM*	-7%	-6%
Cc1ccc(C(=O)NCc2ccco2)cc1S(=O)(=O)N1CCOCC1	-3%	12%	-8%	1%	-1%
CC1CC(C)(C)N2C(=O)C(=C(C#N)C#N)c3cccc1c32 (stereo unspecified)	-11%	0%	5.6µM*	?	-1%
CCOc1ccc2[nH]c(=O)c(CN(Cc3nnnn3Cc3ccco3)C3CCCCC3)cc2c1	-7%	3%	5.6µM*	?	24%
COc1ccc2ccc(O)c(CN3CCN(S(=O)(=O)c4cccc(C(F)(F)F)c4)CC3)c2c1	4%	-10%	2.5µM*	nt	nt
Cc1ccc(C(=O)NCc2ccco2)cc1S(=O)(=O)N1CCCC1	-8%	-7%	40µM*	-16%	-7%
COCCNC(=O)c1c(N)n(Cc2ccco2)c2nc3ccccc3nc12	-14%	3%	40µM*	1%	2%
Cc1ccc(/C=C/C(=O)N2CCN(c3ccc(F)cc3)CC2)o1	-24%	nt	50µM*	-3%	3%
CC(=O)OCC1=C(C(=O)O)N2C(=O)C(NC(=O)CCn3nc(C(F)(F)F)c(Br)c3C3CC3)C2SC1 (stereo unspecified)	-3%	-12%	22µM*	13%	0%
CCOc1ccc(-n2c(N)c(C(=O)NCc3ccco3)c3nc4ccccc4nc32)cc1	6%	-4%	50µM*	-4%	5%
O=C(Nc1cccnc1)c1ccc(-c2ccc(Cl)cc2)o1	2%	3%	32µM*	-1%	1%
Cc1ccc(N2CCN(/N=C/c3ccccc3)CC2)cc1	2%	-9%	-17%	4%	3%
Cc1ccccc1S(=O)(=O)Cc1ccc(C(=O)N(C)C2CCCCC2)o1	-14%	10%	25µM*	nt	-2%
CCOc1ccc(CN2CCN(C3CCC3)CC2CCO)cc1 (stereo unspecified)	0%	7%	13µM*	-3%	0%
O=C(Cc1ccccc1[N+](=O)[O-])NNC(=O)c1ccncc1	0%	3%	5%	nt	nt
SMILES	TbPYK inhibitor	RE007 growth inh	Sm TGR inh	FBPA Giardia inh	LmPK inh
CCn1c(SCC(=O)NCCc2ccccc2)nc2sc3c(c2c1=O)CCN(C)C3	4%	-20%	-3%	-17%	5%
CCCCN1C(=O)/C(=C\c2ccco2)C(=O)N(CCc2ccccc2)C1=O	-14%	-13%	-1%	1%	3%
COc1ccc(S(=O)(=O)NCc2ccc3c(c2)OCO3)cc1OC	-4%	-6%	3%	-1%	-3%
O=C(NCc1ccccn1)c1ccc(Cl)c(S(=O)(=O)N2CCCCCC2)c1	2%	-6%	-15%	nt	-7%
COc1ccc(OC)c(CNC(=O)C2CCN(S(=O)(=O)N3CCCC3)CC2)c1	1%	4%	79µM*	8%	3%
CCOC(=O)c1cc(-c2ccco2)nn1-c1ccc(C)cc1	-2%	9%	14µM*	-2%	3%
Cc1cc(C)n2nc(SCC(=O)NC(=O)c3ccccc3Cl)nc2n1	-2%	31%	0%	nt	nt
COc1ccc(C2CC(=O)C3=C(C2)Nc2ccccc2N(C(C)=O)C3c2ccco2)cc1 (stereo unspecified)	-8%	2%	0%	0%	4%
CCCCOc1ccc(Br)cc1/C(C)=N/NC1=NCCN1	7%	-21%	5%	0%	2%
Cc1nnc(NC(=O)CSc2nnc(-c3ccco3)n2C(C)C)s1	4%	-18%	2%	?	0%
Cc1ccc(S(=O)(=O)c2nc(-c3ccccc3F)oc2N2CC(C)OC(C)C2)cc1 (stereo unspecified)	-4%	10%	20µM*	-2%	1%
N/C(=N\OC(=O)c1cccc(C(F)(F)F)c1)c1cnccn1	3%	20%	-5%	nt	1%
Cc1cccc(CN2CCN(Cc3ccco3)CC2)c1	-2%	-18%	-3%	?	-3%
CC(C)(C)OC(=O)N1CC=C2C(C#N)=C(N)C(C#N)(C#N)[C@H](c3cccnc3)[C@H]2C1	3%	14%	35µM*	?	3%
OCCCc1ccc(O)c(O)c1	-16%	-3%	3.5µM*	-23%	4%
Cc1ccccc1-c1cc2nc(NCCOc3ccccc3)n(C)c(=O)c2s1	0%	10%	nt	nt	nt
NC(=O)C1CCN(C2CC(=O)N(Cc3cccs3)C2=O)CC1 (stereo unspecified)	-9%	?	35µM*	12%	2%
C[C@]12CC[C@@H]3c4ccc(O)cc4CC[C@H]3[C@@H]1CC[C@@H]2OC(=O)CCC(=O)O	1%	1%[18.4 µM]	45µM*	12%	8%
Cn1c(C(=O)N2CCN(c3ncccn3)CC2)cc2c(=O)n(C)c3ccccc3c21	-4%	-8%	?	18µM*	5%
COc1ccc(Cn2c(C)ccc2C)cc1	-1%	-3%	32µM*	-10%	1%
O=C(O)c1cccc(Cn2c(Cl)c(/C=N/NC(=O)c3cccc(O)c3)sc2=O)c1	-12%	-5%	9%	14%	2%
O=C(Cn1cc(SCc2ccc(Br)cc2)c2ccccc21)N1CCCCC1	-17%	nt	1%	nt	nt
COC(C#CCCN(C)C)(c1ccccc1)c1ccccc1	-2%	?	28µM*	-13%	5%
OCCCCc1nccc2c1[nH]c1ccccc12	-2%	nt	-2%	-9%	-4%
COc1cccc(-n2nnc3c(=O)n(C/C=C/c4ccccc4)cnc32)c1	5%	0%	1%	3%	-1%
CSc1ccc(CN2CCSCC2)cc1	3%	-16%	2%	?	-4%
